Source: PubChem BioAssay AID492994 (Johns Hopkins Ion Channel Center, 2010)
Entries with a potency or affinity are not part of this list. Values without a mark were called inactive.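 How the source made its calls: active means TRPC4 ion channel inhibited over 30% at some tested dose, with a fitted dose response curve; inactive means no inhibition or no dose response curve.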

Each molecule was assayed against Short transient receptor potential channel 4 (Mus musculus) (UniProt Q9QUQ5) (assay: potency of mouse TRPC4 calcium flux blockers – cell-based, HEK293 TRPC4/mu-opioid, DAMGO stimulus, Fluo-4, dose response (AID 492994)). Conditions: HEK293 TRPC4/mu-opioid cells, Fluo-4 calcium flux, DAMGO-activated; series mostly up to 20 µM; fluorescence ratio, lower = inhibition: at the top concentration.
Sequence of Short transient receptor potential channel 4 (Mus musculus) (Q9QUQ5 whole entry, looked up): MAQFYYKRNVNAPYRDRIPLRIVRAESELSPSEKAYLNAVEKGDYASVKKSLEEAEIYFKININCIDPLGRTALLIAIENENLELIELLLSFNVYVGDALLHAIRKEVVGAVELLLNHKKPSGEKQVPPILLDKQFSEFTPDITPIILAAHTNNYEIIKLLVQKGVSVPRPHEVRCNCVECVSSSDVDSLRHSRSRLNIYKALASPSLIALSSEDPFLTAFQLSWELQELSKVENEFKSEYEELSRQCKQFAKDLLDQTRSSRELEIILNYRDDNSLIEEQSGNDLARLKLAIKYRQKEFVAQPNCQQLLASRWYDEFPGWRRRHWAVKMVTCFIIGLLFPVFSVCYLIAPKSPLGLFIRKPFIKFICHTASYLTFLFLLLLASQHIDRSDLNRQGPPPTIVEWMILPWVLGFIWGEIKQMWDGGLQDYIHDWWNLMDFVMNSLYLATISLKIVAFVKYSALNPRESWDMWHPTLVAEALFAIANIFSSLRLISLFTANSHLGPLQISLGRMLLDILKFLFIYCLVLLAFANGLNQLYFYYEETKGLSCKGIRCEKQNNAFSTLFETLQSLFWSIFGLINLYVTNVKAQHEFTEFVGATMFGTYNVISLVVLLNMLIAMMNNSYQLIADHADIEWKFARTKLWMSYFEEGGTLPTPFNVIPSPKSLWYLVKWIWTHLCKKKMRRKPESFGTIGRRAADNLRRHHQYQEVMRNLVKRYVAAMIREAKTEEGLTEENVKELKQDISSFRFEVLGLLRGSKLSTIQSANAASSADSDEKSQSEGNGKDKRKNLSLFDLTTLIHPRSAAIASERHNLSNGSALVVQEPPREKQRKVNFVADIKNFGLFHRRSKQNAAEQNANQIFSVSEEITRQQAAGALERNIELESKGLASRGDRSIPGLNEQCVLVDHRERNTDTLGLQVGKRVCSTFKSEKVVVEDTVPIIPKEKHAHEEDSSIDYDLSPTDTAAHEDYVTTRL

Which “fluorescence ratio, lower = inhibition” value does the source give for `Cc1cc(N2CCCCC2)nc2c(C)cccc12` here?
Its value is 3.26.

Which “fluorescence ratio, lower = inhibition” value does the source give for `Cc1cc(N2CCN(CC3CCCO3)CC2)nc2ccccc12` (stereo not given) here?
The value was 29.2.

Which “fluorescence ratio, lower = inhibition” value does the source give for `c1ccc(-c2cc(N3CCCCCC3)nc3ccccc23)cc1` here?
Its value is 32.7.

Which “fluorescence ratio, lower = inhibition” value does the source give for `Cc1ccnc(N2CCCC2)n1` here?
Its value is 3.5.

Which “fluorescence ratio, lower = inhibition” value does the source give for `Cc1ccnc(N2CCCCCC2)n1` here?
Its value is 41.7.

`Cc1ccnc(N2CCCCCC2)c1` was tested. Which “fluorescence ratio, lower = inhibition” value did it give?
The value was 17.4.

With `Cc1cc(N(C)CCN(C)C)nc2ccccc12` as the molecule, how does the “fluorescence ratio, lower = inhibition” value read?
Its value is 62.6.

`COc1ccc(N2CCN(c3cc(C)c4ccccc4n3)CC2)cc1` was tested. Which “fluorescence ratio, lower = inhibition” value did it give?
Its value is 47.1.

For `FC(F)(F)c1cc(N2CCCC2)nc2ccccc12`, which “fluorescence ratio, lower = inhibition” value is on record?
Its value is 3.76.

With `Cc1ccnc(N2CCCCC2)c1` as the molecule, how does the “fluorescence ratio, lower = inhibition” value read?
The value was 2.21.

How did the “fluorescence ratio, lower = inhibition” value turn out when `Cc1ccnc(N2CCCCC2)n1` was run?
The value was 3.26.

`Cc1ccnc(N2CCCC2)c1` was tested. Which “fluorescence ratio, lower = inhibition” value did it give?
The value was 3.

For `COc1ccccc1N1CCN(c2cc(C)c3ccccc3n2)CC1`, which “fluorescence ratio, lower = inhibition” value is on record?
Its value is 5.63.

For `Cc1cc(N2CCCCCC2)nc2c(C)cccc12`, which “fluorescence ratio, lower = inhibition” value is on record?
The value was 26.7.

Which “fluorescence ratio, lower = inhibition” value does the source give for `c1ccc(-c2cc(N3CCCCC3)nc3ccccc23)cc1` here?
Its value is 1.76.

Which “fluorescence ratio, lower = inhibition” value does the source give for `FC(F)(F)c1cc(N2CCCCC2)nc2ccccc12` here?
The value was 2.73.

For `FC(F)(F)c1cc(N2CCCCCC2)nc2ccccc12`, which “fluorescence ratio, lower = inhibition” value is on record?
The value was 34.7.

For `CCc1ccc2nc(N3CCCCC3)cc(C)c2c1`, which “fluorescence ratio, lower = inhibition” value is on record?
Its value is -3.47.

For `Cc1cc(N2CCN(c3ccccc3C#N)CC2)nc2ccccc12`, which “fluorescence ratio, lower = inhibition” value is on record?
The value was 11.1.

`c1ccc(-c2cc(N3CCCC3)nc3ccccc23)cc1` was tested. Which “fluorescence ratio, lower = inhibition” value did it give?
Its value is 2.49.
